Results filed as inconclusive are left out. Activity calls are given as the source filed them. Unless noted, calls come from the whole dose curve; as a rule, active = well fitted curve in the direction sought with a large enough effect in the repeat runs; inconclusive = weak or mixed curves; inactive = no such curve, though single readings can be large; an effect the other way counts as inactive or inconclusive.
Tests used:
[1] = qHTS assay to identify small molecule agonists of the vitamin D receptor (VDR) signaling pathway - cell viability counter screen (AID 743224); details: VDR-bla HEK293T viability, CellTiter-Glo luminescence, 16 h; series mostly up to 62.6 µM; note: nearly all actives have a fitted effect of over 50% in size; note: potency is the fitted concentration of half-maximal effect
Method in brief: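 Plated VDR-bla cells (4 h, 37C) received compound, incubated 16 h, then LiveBLAzer substrate 2 h RT; CellTiter-Glo added afterwards, luminescence read at 30 min.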

[2] = qHTS assay to identify small molecule antagonists of the vitamin D receptor (VDR) signaling pathway - cell viability counter screen (AID 743225); details: VDR-bla HEK293T viability, CellTiter-Glo luminescence, 16 h; series mostly up to 61 µM; note: nearly all actives have a fitted effect of over 50% in size; note: potency is the fitted concentration of half-maximal effect
Method in brief: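 Cytotoxicity toward the VDR-bla HEK 293T line was scored by ATP-based CellTiter-Glo luminescence, read in the wells already used for the beta-lactamase readout after 16 h compound treatment under 3 nM 1-alpha,25-dihydroxyvitamin D3 stimulation.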

[3] = qHTS assay to identify small molecule agonists of the NFkB signaling pathway - cell viability counter screen (AID 1159515; calls by dose curve; note: % is set by controls: 0 for no effect and ±100 for the full control effect; nearly all actives have a fitted effect of over 55% in size); details: NFkB-bla ME-180 viability, CellTiter-Glo luminescence, 5 h; series mostly up to 61 µM
Method in brief: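 Using the same wells as the NFkB reporter read, ME-180 NFkB-bla cells given compounds for 5 hr were assessed for viability via CellTiter-Glo, with luminescence taken after a 30 min room-temperature incubation.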

[4] = qHTS assay to identify small molecule agonists of the endoplasmic reticulum stress response signaling pathway (AID 1159516; active = well fitted activation curve with a large enough effect in the signal ratio in the repeat runs, not every such curve was filed as active; the % refers to the signal ratio; note: potency is the fitted concentration of half-maximal effect); details: ESRE-bla HeLa, ER stress beta-lactamase reporter, 5 h; series mostly up to 61 µM
Method in brief: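 An ESRE-bla HeLa cell assay: compounds were pin-transferred from DMSO onto overnight-plated cells and left 5 hr at 37 C. Substrate was then loaded for 2 hr at room temperature before reading fluorescence at 460 nm and 530 nm.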

[5] = qHTS assay to identify small molecule agonists of the endoplasmic reticulum stress response signaling pathway - cell viability counter screen (AID 1159517; calls by dose curve;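 note: HeLa cells carrying an ER stress response element beta-lactamase reporter; % is set by controls: 0 for no effect and ±100 for the full control effect; nearly all actives have a fitted effect of over 50% in size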); details: ESRE-bla HeLa viability, CellTiter-Glo luminescence, 5 h; series mostly up to 61 µM
Method in brief: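 HeLa cells carrying an ESRE-driven beta-lactamase reporter receive compound for 5 hr at 37 C. Cell viability is then gauged with CellTiter-Glo by luminescence, 30 min at room temperature.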

[6] = qHTS assay to identify small molecule antagonists of the retinoid-related orphan receptor gamma (ROR-gamma) signaling pathway - cell viability counter screen (AID 1159520); details: Tet-on RORgamma CHO cells viability, ATP luminescence, 16 h; series mostly up to 92.4 µM; note: nearly all actives have a fitted effect of over 50% in size; note: potency is the fitted concentration of half-maximal effect
Method in brief: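 Cytotoxicity was read from cellular ATP (CellTiter-Glo luminescence) after 16 hr at 37 C with 1 uM doxycycline induction. The inducer was added 2 hr after compound transfer to Tet-on ROR gamma CHO cells.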

[7] = qHTS assay to identify small molecule agonists of the AP-1 signaling pathway - cell viability counter screen (AID 1159525; calls by dose curve; note: nearly all actives have a fitted effect of over 55% in size); details: ME-180 AP-1-bla cells viability, ATP luminescence, 5 h; series mostly up to 76.8 µM
Method in brief: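 Luminescent ATP readout (Cell Titer Glo, 30 min RT), normalised to DMSO and tetra n-octyl ammonium bromide controls. Cells were ME-180 AP-1-bla in 0.5% dialyzed FBS Opti-MEM, with a 5 h, 37 °C compound exposure.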

[8] = qHTS assay to identify small molecule agonists of the AP-1 signaling pathway (AID 1159526; calls by dose curve; note: % is set by controls: 0 for no effect and ±100 for the full control effect); details: ME-180 (cervical carcinoma) AP-1-bla reporter, beta-lactamase FRET ratio, 5 h; series mostly up to 76.8 µM
[9] = qHTS assay to identify small molecule agonists of the RXR signaling pathway - cell viability counter screen (AID 1159529); details: RXR-alpha-bla HEK293T viability, CellTiter-Glo, 16 h; series mostly up to 76.8 µM; note: nearly all actives have a fitted effect of over 50% in size; note: potency is the fitted concentration of half-maximal effect
Method in brief: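 Tox21 10K compounds were tested for cytotoxicity against GeneBLAzer RXR-alpha HEK 293T cells grown in 2% charcoal-stripped FBS. Exposure lasted 16 hr at 37 C, 5% CO2; viability read by CellTiter-Glo luminescence.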

[10] = qHTS assay to identify small molecule antagonists of the retinoid acid receptor (RAR) signaling pathway - cell viability counter screen (AID 1159551); details: C3RL4 cells viability, ATP luminescence (CellTiter-Glo), 6 h; series mostly up to 92.4 µM; note: % is set by controls: 0 for no effect and ±100 for the full control effect; nearly all actives have a fitted effect of over 35% in size
Method in brief: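 Retinol-stimulated (1 uM final) C3RL4 cells, compound 6 h, 37 C; readout CellTiter-Glo luminescence (ATP) after 30 min RT incubation.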

[11] = qHTS assay to identify small molecule agonists of the retinoic acid receptor (RAR) signaling pathway (AID 1159553); details: C3RL4 RARE luciferase reporter, agonist, 6 h; series mostly up to 73.3 µM; note: % is set by controls: 0 for no effect and ±100 for the full control effect
Method in brief: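 Reporter readout comes from luciferase under RARE control in C3RL4 cells; compound exposure lasts 6 hr at 37 C in 5% CO2, and luminescence is recorded following a 30 min room-temperature incubation with reagent.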

[12] = qHTS assay to identify small molecule antagonists of the estrogen related receptor (ERR) signaling pathway (AID 1224819); details: ERR reporter cell line, luciferase inhibition; series mostly up to 46.1 µM
Method in brief: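 Luminescence readout (One-Glo, 30 min, RT) of ERR cell line after 18 h compound exposure at 37 C; cells seeded 2,000/well, pre-incubated 6 h, compounds pinned from DMSO stocks.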

[13] = qHTS assay to identify small molecule agonists of the estrogen related receptor (ERR) signaling pathway (AID 1224820); details: ERR reporter cell line, luciferase agonist mode; series mostly up to 46.1 µM; note: % is set by controls: 0 for no effect and ±100 for the full control effect
Method in brief: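 ERR reporter cell line (from NTP), 2,000 cells/well, incubated 6 h before compound addition, then 18 h at 37 C. Luminescence measured 30 min after One-Glo reagent at room temperature.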

[14] = test system: estrogen-related receptor alpha (ERRalpha) with PGC-1alpha coactivator, human; test: qHTS assay to identify small molecule antagonists of the estrogen related receptor signaling pathway with the pleiotropic PPARgamma coactivator (PGC) (AID 1224821; calls by dose curve); details: ERR/PGC reporter cell line, luciferase, antagonist mode; series mostly up to 46.1 µM
Method in brief: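 PGC/ERR reporter cell line, plated 6 h before compound addition, then exposed 18 h at 37 °C. Luciferase activity read by luminescence 30 min after One-Glo addition; decrease indicates antagonism.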

[15] = qHTS assay to identify small molecule agonists of the estrogen related receptor signaling pathway with the pleiotropic PPARgamma coactivator (PGC) (AID 1224823); details: ERR/PGC reporter cell line, luciferase agonist mode; series mostly up to 46.1 µM; note: % is set by controls: 0 for no effect and ±100 for the full control effect
Method in brief: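 PGC/ERR reporter cells seeded 6 h, then exposed to compounds (23 nL in DMSO) for 18 h at 37 C. One-Glo luciferase luminescence read after 30 min at room temperature.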

[16] = qHTS assay to identify small molecule antagonists of the retinoic acid receptor (RAR) signaling pathway (AID 1159552); details: C3RL4 RARE luciferase reporter, retinol-stimulated, 6 h; series mostly up to 92.4 µM
Method in brief: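 Overnight-plated C3RL4 reporter cells get compound, then retinol to 1 uM final; plates sit 6 hr at 37 C, 5% CO2. A luciferase reagent is added and light output recorded after 30 min at room temperature.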

[17] = target: Retinoic acid receptor RXR-alpha (Homo sapiens) (UniProt P19793); test: qHTS assay to identify small molecule agonists of the RXR signaling pathway (AID 1159527; calls by dose curve; note: nearly all actives have a fitted effect of over 35% in size; note: potency is the fitted concentration of half-maximal effect); details: HEK293T RXRa-UAS-bla, beta-lactamase ratio, 16 h; series mostly up to 76.8 µM
Method in brief: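 Reporter activation is measured as beta-lactamase activity via FRET substrate cleavage (emission 460/530 nm) in HEK 293T cells expressing an RXR-alpha-driven bla construct, following 16 hr compound exposure at 37 C.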

[18] = qHTS assay to identify small molecule antagonists of the estrogen related receptor (ERR) signaling pathway - cell viability counter screen (AID 1224818); details: ERR reporter cell line viability counter screen; series mostly up to 46.1 µM
Method in brief: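 After a 6 h pre-incubation, ERR cells were dosed by pin tool with compounds, positive/negative controls or DMSO alone. Following 17.5 h at 37 C and 30 min with CellTiter-Fluor, fluorescence was recorded.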

[19] = qHTS assay to identify small molecule antagonists of the estrogen related receptor signaling pathway with the pleiotropic PPARgamma coactivator (PGC) cell viability counter screen (AID 1224822); details: ERR/PGC reporter cell line viability counter screen; series mostly up to 46.1 µM
Method in brief: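 PGC/ERR cells were plated at 2,000 per well and allowed 6 h to settle before compound addition. Following 17.5 h at 37 C, CellTiter-Fluor reagent was added and fluorescence was read 30 min later.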

Sequence of Retinoic acid receptor RXR-alpha (Homo sapiens) (P19793 whole entry, looked up): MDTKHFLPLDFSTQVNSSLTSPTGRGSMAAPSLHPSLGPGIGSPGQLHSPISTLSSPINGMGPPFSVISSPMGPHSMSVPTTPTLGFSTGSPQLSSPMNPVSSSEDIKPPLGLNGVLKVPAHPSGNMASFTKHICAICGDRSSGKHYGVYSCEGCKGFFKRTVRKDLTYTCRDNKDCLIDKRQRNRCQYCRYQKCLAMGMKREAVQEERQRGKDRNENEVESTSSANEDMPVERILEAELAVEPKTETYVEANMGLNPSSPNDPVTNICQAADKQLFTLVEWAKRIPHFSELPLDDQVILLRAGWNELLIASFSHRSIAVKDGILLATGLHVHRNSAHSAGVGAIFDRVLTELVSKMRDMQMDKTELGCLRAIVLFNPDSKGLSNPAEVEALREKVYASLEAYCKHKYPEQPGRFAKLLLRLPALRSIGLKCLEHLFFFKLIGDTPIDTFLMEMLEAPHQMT

CC(C)(COC(=O)c1ccccc1)COC(=O)c1ccccc1
inactive: Potency [1] | Potency [2] | Potency [3] | Potency [4] | Potency [5] | Potency [6] | Potency [7] | Potency [8] | Potency [9] | Potency [10]

CCc1cc(C2=C(C(=O)O)N(c3ccccc3C(F)(F)F)S(=O)(=O)c3ccccc32)cc2c1OCO2
inactive: Potency [1] | Potency [2] | Potency [3] | Potency [4] | Potency [5] | Potency [6] | Potency [7] | Potency [8] | Potency [10]

CC(C)C[C@H]1C(=O)N2CCC[C@H]2[C@]2(O)O[C@](NC(=O)[C@@H]3C=C4c5cccc6[nH]c(Br)c(c56)C[C@H]4N(C)C3)(C(C)C)C(=O)N12
active: Potency [12] 16.8 µM | Potency [14] 16.2 µM
inactive: Potency [1] | Potency [2] | Potency [3] | Potency [4] | Potency [5] | Potency [6] | Potency [7] | Potency [8] | Potency [9] | Potency [11] | outcome [13] | outcome [15]

CCN(CC)CCNc1ccc(CNC=O)c2sc3ccc(OC)cc3c(=O)c12
inactive: Potency [3] | Potency [4] | Potency [5] | Potency [7] | Potency [8] | Potency [10]
active: Potency [1] 54.9 µM | Potency [2] 43.6 µM | Potency [6] 54.5 µM | Potency [9] 3.09 µM

CNCCCCOc1ccccc1Cc1ccccc1
inactive: Potency [3] | Potency [4] | Potency [5] | Potency [6] | Potency [7] | Potency [9]

CCOC(=O)c1cccnc1
inactive: Potency [1] | Potency [2] | Potency [3] | Potency [4] | Potency [5] | Potency [6] | Potency [7] | Potency [8] | Potency [9] | Potency [10]

CCOC(=O)COC(=O)c1cc(Oc2ccc(C(F)(F)F)cc2Cl)ccc1[N+](=O)[O-]
inactive: Potency [1] | Potency [2] | Potency [3] | Potency [4] | Potency [5] | Potency [6] | Potency [7] | Potency [8] | Potency [9] | Potency [11]

Brc1c2ccccc2c(Br)c2ccccc12
active: Potency [4] 0.882 µM
inactive: activity change, negative = cytotoxicity [1] 13.8% [at 5.95 µM] | viability change, negative = cytotoxic [2] -26.5% [at 6.95 µM] | activity, negative = cytotoxic [3] -0.607% [at 6.95 µM] | activity change, negative = cytotoxicity [5] -1.22% [at 6.95 µM] | activity, negative = cytotoxicity [6] 12% [at 8.39 µM] | viability change, negative = cytotoxic [7] 0.0847% [at 6.97 µM] | activation [8] -11.4% [at 6.97 µM] | activity change, negative = cytotoxicity [9] 0.822% [at 6.97 µM] | activation [11] -1.37% [at 8.36 µM]

O=C(O)c1ccc(-n2nc(-c3ccccc3O)nc2-c2ccccc2O)cc1
inactive: Potency [2] | Potency [3] | Potency [4] | Potency [5] | Potency [6] | Potency [7] | Potency [8] | Potency [9] | Potency [16]

Cc1ccc(N=Nc2c(O)c(C(=O)O)cc3ccccc23)c(S(=O)(=O)O)c1
inactive: Potency [1] | Potency [2] | Potency [3] | Potency [4] | Potency [5] | Potency [6] | Potency [7] | Potency [9] | Potency [10] | Potency [16]

CCC(C)c1cc(C(C)(C)C)c(O)c(C(C)(C)C)c1 (stereo not drawn)
active: Potency [17] 0.958 µM
inactive: Potency [1] | Potency [2] | Potency [3] | Potency [4] | Potency [5] | Potency [6] | Potency [7] | Potency [9] | Potency [10] | Potency [11]

CNCCCN1c2ccccc2CCc2ccccc21
inactive: Potency [3] | Potency [4] | Potency [5] | Potency [6] | Potency [7] | Potency [10] | outcome [18]
active: Potency [1] 15 µM

CCCCc1ncc(/C=C(\Cc2cccs2)C(=O)O)n1Cc1ccc(C(=O)O)cc1
inactive: Potency [1] | Potency [2] | Potency [3] | Potency [4] | Potency [5] | Potency [6] | Potency [7] | Potency [9] | Potency [10] | Potency [16] | Potency [11] | outcome [18] | outcome [19]

CCCCCC[C@@H](O)C/C=C\CCCCCCCC(=O)OC
inactive: Potency [1] | Potency [2] | Potency [3] | Potency [4] | Potency [5] | Potency [6] | Potency [7] | Potency [9] | Potency [10] | Potency [16]

O=C(c1ccc(F)cc1)C1CCN(CCn2c(=S)[nH]c3ccccc3c2=O)CC1
inactive: Potency [2] | Potency [3] | Potency [4] | Potency [5] | Potency [6] | Potency [7] | Potency [9] | Potency [10] | Potency [16]

COC(=O)c1ccc(I)cc1S(=O)(=O)NC(=O)Nc1nc(C)nc(OC)n1
inactive: Potency [1] | Potency [2] | Potency [3] | Potency [4] | Potency [5] | Potency [6] | Potency [7] | Potency [8] | Potency [9] | Potency [10]

Cc1oc(-c2ccccc2)nc1CCOc1cccc2c1ccn2CCC(=O)O
inactive: Potency [1] | Potency [2] | Potency [3] | Potency [4] | Potency [5] | Potency [6] | Potency [7] | Potency [10] | Potency [16] | Potency [11]

O=[N+]([O-])c1cccc(S(=O)(=O)O)c1
inactive: Potency [1] | Potency [2] | Potency [3] | Potency [4] | Potency [5] | Potency [6] | Potency [7] | Potency [8] | Potency [10] | Potency [11]

CCOC(=O)C1=C[C@]2(CC)CCCN3CCc4c(n1c1ccccc41)[C@@H]32
inactive: Potency [1] | Potency [2] | Potency [3] | Potency [4] | Potency [5] | Potency [6] | Potency [7] | Potency [17] | Potency [9] | Potency [10] | Potency [16] | Potency [11] | outcome [18] | outcome [19]
